sEH inh: blocks human soluble epoxide hydrolase activity; inhibition, % at 2 µM; recombinant human sEH enzymatic activity assay; P34913; actives 0.34% (n = 91,000); AID 707; in the data active = inhibition above about 80%
Target sequence (P34913 whole entry, looked up): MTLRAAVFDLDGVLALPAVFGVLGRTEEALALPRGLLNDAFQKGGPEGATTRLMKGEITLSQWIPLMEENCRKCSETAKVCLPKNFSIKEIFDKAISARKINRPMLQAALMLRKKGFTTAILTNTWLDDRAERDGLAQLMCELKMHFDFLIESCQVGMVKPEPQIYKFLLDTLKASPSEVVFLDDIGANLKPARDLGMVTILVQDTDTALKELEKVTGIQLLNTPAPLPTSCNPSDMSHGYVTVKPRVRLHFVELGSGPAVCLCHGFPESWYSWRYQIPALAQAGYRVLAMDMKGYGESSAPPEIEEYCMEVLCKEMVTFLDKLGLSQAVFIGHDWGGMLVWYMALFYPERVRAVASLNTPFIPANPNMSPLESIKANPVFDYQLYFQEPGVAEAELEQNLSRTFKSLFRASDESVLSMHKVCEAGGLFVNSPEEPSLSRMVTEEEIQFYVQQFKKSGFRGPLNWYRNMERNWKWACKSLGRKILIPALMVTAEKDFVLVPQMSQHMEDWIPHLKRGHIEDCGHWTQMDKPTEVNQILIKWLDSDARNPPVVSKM
Calb biofilm kill: kills Candida albicans biofilms; C. albicans biofilm + clotrimazole, Alamar Blue; inhibition, % at 6 µM; actives 0.14% (n = 85,000); AID 834;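 active = inhibition above 20%; inactive = inhibition below 20%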;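 also: preformed 24 hr biofilms exposed to compound for 48 hr; 0% = biofilm without compound and 100% = blank killed by clotrimazole plus chlorhexidine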
Measles CPE: protection of cells from measles virus | protection (pct of control), % at 4 µM | actives 1.5% (n = 140,000) | AID 841 | Measles virus-infected cells, CPE protection, absorbance; in the data active = protection mostly above about 24%, no sharp cut-off; inactive = mostly below about 26%
sEH activator: increases human soluble epoxide hydrolase activity. P34913. purified human sEH enzymatic activity, activator screen. activation, % at 2 µM. actives 0.04% (n = 91,000); in the data active = activation above about 37%
F-actin modifier: modifiers of cytoskeleton assembly; HUVEC TNFa F-actin phalloidin imaging, high content; inhibition, % at 2 µM; actives 0.18% (n = 91,000);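 active = inhibition above the batch mean plus 3 SD and confirmed as a hit by visual image inspection, cut at about 30% in these data, passing the limit was not always enough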
* marks the source's active call; other numbers are inactive results; . = not tested or not shown. A selection: hits, their analogues and other compounds. The true share with any hit is near 1.9%.

SMILES	sEH inh	Calb biofilm kill	Measles CPE	sEH activator	F-actin modifier
CCCn1c(N2CCN(C)CC2)nc2c1c(=O)[nH]c(=O)n2C	-11	-1	16	17	-20
COc1ccc2nc(NC(=O)C3CCCN3S(=O)(=O)c3ccc(C)cc3)sc2c1 (stereo unspecified)	18	2	0	-18	-2
COc1cccc(NC(=O)CCC(=O)Nc2cccc(OC)c2)c1	.	.	16	.	.
COc1cccc(C2SCC(=O)N2c2ccc(Br)cc2)c1OC (stereo unspecified)	.	.	34	.	.
CCN1CCN(c2ncnc3c2cnn3-c2ccccc2)CC1	17	8	7	-15	-7
CCC(CC)NC(=O)CCc1nc2ccccc2c(=O)[nH]1	3	.	2	-1	-4
O=C(COc1ccccc1)N1CCN(c2ccccc2)CC1	.	.	3	.	.
COc1ccc(N2CCN(C(=O)c3ccc(NS(=O)(=O)c4ccc(F)c(F)c4)cc3)CC2)cc1	2	9	20	-3	-14
O=C(Nc1ccc(Cc2ccncc2)cc1)C1CCC(N2C(=O)C3C4C=CC(C5CC45)C3C2=O)CC1 (stereo unspecified)	86*	2	25	-87	6
OC(c1ccccn1)c1c[nH]c2ccccc12 (stereo unspecified)	-21	3	4	20	67*
NC(=O)COC(=O)CC(NC(N)=O)c1ccc(Cl)cc1 (stereo unspecified)	.	.	37*	.	.
CCC1(c2ccc(F)cc2)NC(=O)N(CC(=O)c2ccc[nH]2)C1=O (stereo unspecified)	-13	.	30*	16	-26
C=CCn1c(-c2cccnc2)n[nH]c1=S	.	.	19	.	.
COCCn1c(-c2ccccc2)cnc1SCC(=O)Nc1cccc2ccccc12	.	.	10	.	.
O=[N+]([O-])c1ccc(N2CCN(S(=O)(=O)c3ccccc3)CC2)cc1NCc1ccco1	.	.	5	.	.
CCOC(=O)C(C)Sc1ncc(-c2ccc(Cl)cc2)cn1 (stereo unspecified)	1	.	16	-1	-24
O=C(COC(=O)c1n[nH]c2ccccc12)NC(=O)NCc1ccco1	11	-2	25*	-11	1
COC(=O)c1cc(NC(=O)CC2SCCNC2=O)cc(C(=O)OC)c1 (stereo unspecified)	8	-4	48*	-8	-13
Cc1cccc(C(=O)Nc2ccccc2SCC2CSc3nc4ccccc4c(=O)n32)c1 (stereo unspecified)	-10	.	25*	8	-2
Nc1nc(-c2ccccc2)cc(N2CCCCC2)n1	-13	-4	2	13	-7
CC(C)OC(=O)CSc1nnc(CNc2nc(-c3ccccc3)cs2)n1C	3	12	6	-3	-13
O=c1cc(-c2ccc(Cl)c(Cl)c2)[nH][nH]1	-9	-6	36	12	-6
CC1(C)NC(=O)N(CC(O)COc2cc3ccccc3cc2C(=O)N2CCCCC2)C1=O (stereo unspecified)	.	7	2	.	4
CCc1c(C)nc(N)n2c(SCC(=O)N3CCN(c4ccccc4OC)CC3)nnc12	.	6	.	.	.
Cc1ccc(NC(=O)NC2CCN(S(=O)(=O)c3ccc(F)cc3)CC2)cc1	85*	5	10	-84	1
SMILES	sEH inh	Calb biofilm kill	Measles CPE	sEH activator	F-actin modifier
CCC(C)NC(=O)COc1ccc(S(=O)(=O)N2CCOCC2)cc1 (stereo unspecified)	-13	2	5	12	-5
FC(F)(F)c1cccc(Oc2ccc3c(C(F)(F)F)cc(C(F)(F)F)nc3n2)c1	-6	.	9	9	5
Cc1cc(Cl)ccc1OCC(=O)NCc1ccncc1	-5	8	48*	4	-4
CCOC(=O)c1cccc(NC(=O)CSc2nc(N)cc(N)n2)c1	-6	9	31*	4	-26
Cc1nn(C2CCS(=O)(=O)C2)c(Cl)c1/C=C/C(=O)OCC(=O)c1cc(C)n(-c2ccc(F)cc2)c1C (stereo unspecified)	.	.	46*	.	.
O=C(Nc1ccc(Br)cc1)c1ccc(Br)c(S(=O)(=O)Nc2cccnc2)c1	.	.	46*	.	.
OCCNCCCCOc1ccc(F)cc1	-12	7	48*	12	2
O=C(Nc1cccc(F)c1)NC1CCCCC1	88*	4	21	-88	3
O=C(CSc1nnc(Cc2ccccc2)o1)Nc1ccc2c(c1)OCO2	-9	4	20*	10	-1
O=C(NCCSCc1ccco1)Nc1cccc(Cl)c1	80*	6	5	-80	0
CC(C)(C)c1ccc(C(=O)NC(Cc2ccccc2)C(=O)O)cc1 (stereo unspecified)	1	4	24	2	3
O=C(Cc1cccs1)Nc1cc(SCCO)cc([N+](=O)[O-])c1	.	.	102*	.	.
CC1Oc2ccccc2N(CC(=O)c2cccc(Cl)c2)C1=O (stereo unspecified)	9	.	20	-6	-1
COc1ccc2c(c1)Cc1sc(NC(C)=O)nc1-2	-5	8	38*	7	-6
CCOc1ccc2[nH]c(=O)c(CN(Cc3ccccc3)C(=O)N3CCCC3)cc2c1	7	.	2	-5	50*
COc1ccc(-n2nnnc2-c2ccccc2)cc1	6	4	3	-6	-11
Cc1cc(C)n(-c2cc(N3CCN(C(=O)c4ccc(C(C)(C)C)cc4)CC3)ccc2[N+](=O)[O-])n1	14	.	9	-14	9
COc1ccc(N2C(=O)CC(N3CCC(O)(c4ccc(Cl)cc4)CC3)C2=O)cc1 (stereo unspecified)	-22	-3	26*	20	-12
O=C(NCCN1CCOCC1)c1cc2cc(Cl)cc(Cl)c2oc1=O	-4	3	.	7	5
COc1ccc(OCC(O)CN2CCN(c3ncccn3)CC2)cc1 (stereo unspecified)	.	.	5	.	.
Cc1ccc(C(=O)Nc2nc3ccccc3n3nnnc23)cc1	9	6	21*	-6	-12
CCOc1cccc(C(=O)Nc2ccc3oc(Cc4ccc(Cl)cc4)nc3c2)c1	29	-5	33*	-27	-6
O=C(O)CC(NC(=O)OCc1ccccc1)c1ccccc1 (stereo unspecified)	-20	10	20*	19	-51
CC(=O)Nc1ccccc1OC(C)C(=O)NC(C)c1ccc(F)cc1 (stereo unspecified)	.	.	30	.	.
Cc1ccc(-n2nnnc2SCC(=O)NCCC2=CCCCC2)c(C)c1	82*	12	.	-82	0
SMILES	sEH inh	Calb biofilm kill	Measles CPE	sEH activator	F-actin modifier
Cc1ccc(Cl)c(OC(=O)c2nn(C(C)C)c(=O)c3ccccc23)c1	.	.	6	.	.
O=C(CSc1nnc(CNC(=O)c2cccs2)o1)Nc1ccc2c(c1)OCO2	9	5	8	-7	-6
COc1ccc(-c2cnn3c4c(c(C)nc23)CCN4C(C)C)cc1OC	.	.	5	.	.
CCCn1c(N)c(Br)c(=O)[nH]c1=O	.	.	45*	.	.
C=CCn1c(C)cc(C(=O)COc2nncc3ccccc23)c1C	.	5	46*	.	0
C=C(C)c1cccc(C(C)(C)NC(=O)Nc2cc(C)ccc2OC)c1	5	.	60*	-6	6
O=C(NC12CC3CC(CC(C3)C1)C2)C12CC3CC(C1)CC(n1cnc(Cl)n1)(C3)C2	11	.	9	-8	-2
CCCc1nn(C)c2c1C(c1ccncc1)C(C#N)=C(N)O2 (stereo unspecified)	.	4	40*	.	-11
COC(=O)c1ccc(Cn2c(O)c(N=O)c3ccccc32)o1	.	4	66*	.	-2
O=C(Nc1ccc2c(c1)OCCO2)NC1CCCCC1	89*	6	3	-89	2
CCOc1ccc(-n2c(SCC(=O)Nc3ccc4c(c3)OCO4)nc3ccccc3c2=O)cc1	-6	8	45*	9	4
O=C(c1cccs1)N1CCN(C/C=C/c2ccccc2)CC1	-4	4	16	4	28

Source: PubChem BioAssay (several laboratories)
